Results as given in PubChem BioAssay AID1209 (Sanford-Burnham Center for Chemical Genomics, 2008).
Hit rate of the full screen: of about 190,000 compounds, about 810 (0.43%) were called active. Rule as the data show it: active = inhibition above about 50%; inactive = the rest. The list comes from a sample in which actives are over-represented; it also holds similar structures and randomly drawn compounds.

Target: Mannose-6-phosphate isomerase (Homo sapiens) (UniProt P34949)
Experiment: MPI enzyme activity inhibition – biochemical, fluorescence intensity, coupled assay, primary screen (AID 1209);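 also: plate controls were DMSO vehicle for no effect and wells lacking substrate for full effect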
Details: purified PMI enzyme, at 20 µM, hits give high values

Mannose-6-phosphate isomerase (Homo sapiens), sequence (P34949 whole entry, looked up): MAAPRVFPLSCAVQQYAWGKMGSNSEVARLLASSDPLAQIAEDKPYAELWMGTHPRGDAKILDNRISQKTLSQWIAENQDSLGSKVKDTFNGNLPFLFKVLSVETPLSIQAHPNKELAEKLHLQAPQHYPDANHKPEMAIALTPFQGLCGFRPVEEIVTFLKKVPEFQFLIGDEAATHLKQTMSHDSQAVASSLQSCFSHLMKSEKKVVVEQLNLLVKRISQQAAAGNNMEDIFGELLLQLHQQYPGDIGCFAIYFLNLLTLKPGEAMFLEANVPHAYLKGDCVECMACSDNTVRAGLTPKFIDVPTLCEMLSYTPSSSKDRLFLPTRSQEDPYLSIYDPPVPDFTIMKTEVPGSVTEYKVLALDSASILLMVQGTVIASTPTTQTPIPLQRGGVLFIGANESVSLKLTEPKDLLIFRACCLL

SMILES | inhibition
O=c1cc(O)c2sc(Nc3ccc(F)cc3)nc2[nH]1 | 69.8% (active)
O=C(O[C@@H]1Cc2c(O)cc(O)cc2O[C@@H]1c1cc(O)c(O)c(O)c1)c1cc(O)c(O)c(O)c1 | 67.2% (active)
O=C(CC1SC(=O)N(Cc2cccc3ccccc23)C1=O)Nc1nccs1 (stereo unspecified) | 9.8% (inactive)
Cc1cccc2sc(N(CCCN(C)C)C(=O)c3cc4ccccc4oc3=O)nc12 | 11.8% (inactive)
COCCn1cc(C(=O)c2cc(Br)ccc2O)cc(C#N)c1=O | -5.8% (inactive)
CCOC(=O)c1c(N)sn(-c2ccccc2)c1=S | 14.9% (inactive)
CC1=Nn2c(nnc2-c2n[nH]c3c2CCC3)SC1 | 3.5% (inactive)
Cc1ccsc1/C=C1\CCc2ccccc2C1=O | 25.2% (inactive)
CC1(C)Cc2c(c(N3CCCC3)nc3sc4c(N5CCN(CCO)CC5)ncnc4c23)CO1 | -22.8% (inactive)
CCOC(=O)N1CCN(CCC(=O)c2ccc(Cl)cc2)CC1 | 57.4% (active)
CS(=O)(=O)N1CCN(c2ccc(NC(=O)CSc3nnc(-c4ccco4)o3)cc2)CC1 | -8.2% (inactive)
CC1(C)CC(=S)Nc2ccccc2S1 | 41.8% (inactive)
CCOC(=O)c1ccc(-n2c(N)c(C(=O)NCC3CCCO3)sc2=S)cc1 (stereo unspecified) | 31.5% (inactive)
O=C1c2ccccc2C(=O)N1CN(C(=O)COc1ccccc1)c1ccccc1 | 3.5% (inactive)
CCOC(=O)Cc1csc(NC(=O)c2c(O)c3ccccc3n(C)c2=O)n1 | 7.5% (inactive)
O=C(COC(=O)c1cccc(Cl)c1)NCCN1C(=O)CSC1=O | -6% (inactive)
Fc1ccc(-c2nn3c(C4COc5ccccc5O4)nnc3s2)cc1 (stereo unspecified) | 7.6% (inactive)
Cc1cccc(N2CCc3c2nc2ccc(Br)cc2c3N)c1 | 69.9% (active)
O=[N+]([O-])c1cc(CN2CCCC2)c2cccnc2c1O | 5% (inactive)
c1ccc2[nH]c(SN3CCOCC3)nc2c1 | 94.5% (active)
Oc1ccc2ccccc2c1/C=N/Nc1nnc(-c2ncc[nH]2)c2ccccc12 | -2.3% (inactive)
Cc1ccc(Nc2nnns2)cc1 | 57.4% (active)
CCOC(=O)CC(NC(=O)Cc1ccccc1)c1ccccc1Cl (stereo unspecified) | 13.1% (inactive)
Cc1ccnn1CC(=O)N/N=C/c1ccc2c(c1)OCO2 | -2.6% (inactive)

SMILES | inhibition
CCc1ccc(CN(C)C(=O)c2cc(COc3c(F)cccc3F)on2)cc1 | 18.2% (inactive)
CCOc1ccc(-c2[nH]nc3c2C(c2ccc(O)cc2)C(C#N)=C(N)O3)cc1 (stereo unspecified) | 27.8% (inactive)
CCOC(=O)c1cc2sccc2n1CC(=O)Nc1ccc(OC)cc1OC | 16% (inactive)
CN1C(=O)C(Cl)(Cl)C(=O)c2ccccc21 | 77.4% (active)
C/C(=N\NC(=O)c1ccccc1)c1ccc(C)c([N+](=O)[O-])c1 | 12.4% (inactive)
Clc1ccccc1-c1nn2c(COc3ccccc3)nnc2s1 | 9.4% (inactive)
COc1ccc(CNc2cc(NCCCO)c([N+](=O)[O-])c3nonc23)cc1 | 52.3% (active)
CC1(C)OC(=O)C(=Cc2ccc(-c3ccc(Cl)c(C(=O)O)c3)o2)C(=O)O1 | -12.1% (inactive)
S=c1[nH]ncn1/N=C/c1ccccn1 | 5.3% (inactive)
O=C(O)c1nn(-c2ccccc2)c(-c2ccccc2)c1C(=O)c1ccccc1 | -12.5% (inactive)
CSC1=C(C#N)C(c2ccc3c(c2)OCO3)C2=C(CCCC2=O)N1 (stereo unspecified) | -3% (inactive)
COc1cc(C(=O)NNC(=O)c2ccc(NC(C)=O)cc2)cc(OC)c1OC | -4.2% (inactive)
CN1C(=O)/C(=C/c2ccc(-c3ccccc3[N+](=O)[O-])o2)SC1=Nc1ccc(Cl)c(C(=O)O)c1 | 3% (inactive)
CCCN1C2CCCC1CC(NC(=S)Nc1cc(C)cc(C)c1)C2 (stereo unspecified) | 7.1% (inactive)
COc1ccc(-c2csc(Nc3ccc(C)cn3)n2)cc1 | -1.5% (inactive)
CCOc1ccccc1C(=O)Nc1cc(Cl)ccc1O | 14.5% (inactive)
O=C(CC(=O)c1cc(Cl)ccc1O)c1ccccc1 | 59.9% (active)
COc1ccc(S(=O)(=O)N2CCN(Cc3ccc(Cl)cc3)CC2)cc1 | 14.7% (inactive)
O=C(NC1CC1)c1sc2cc([N+](=O)[O-])ccc2c1Cl | 1.4% (inactive)
COc1cc(-c2nnc(SCc3ccccc3Cl)o2)cc(OC)c1OC | 23.4% (inactive)
COc1ccccc1Sc1ccccc1/C=N/NC(N)=O | 2.1% (inactive)
O=C(CCc1cnccn1)NC1CCCc2c1cnn2-c1ccc(F)cc1F (stereo unspecified) | 6.3% (inactive)
O=C(CCc1ccccc1)Nc1cc(NC(=O)CCc2ccccc2)cc(C(=O)O)c1 | 63.6% (active)
COc1ccc(C2c3c(oc4ccc(C)cc4c3=O)C(=O)N2c2cc(C)ccn2)cc1OC (stereo unspecified) | 30.5% (inactive)

SMILES | inhibition
Cc1cc(C)c(O)c(N)c1 | 33.4% (inactive)
O=C(O)c1ccc(-c2nc(-c3ccc(Cl)c(Cl)c3)cs2)cc1 | -3.3% (inactive)
Oc1ccc(-c2cn3c(n2)SCC3)cc1 | -8.6% (inactive)
CCn1c(C)nc2cc(C(=O)N/N=C/c3cccc(OC)c3O)ccc21 | 5.6% (inactive)
C(=N\N1CCN(Cc2ccccc2)CC1)/c1cccnc1 | 9.3% (inactive)
O=C(COC(=O)C(Cc1ccccc1)NC(=O)c1ccc(Cl)cc1)c1ccc(Cl)cc1 (stereo unspecified) | 111% (active)
CCOC(=O)COc1ccc2c(C#N)c3ccccn3c2c1 | 41.4% (inactive)
O=C(COC(=O)/C=C/c1ccc([N+](=O)[O-])cc1)NC(c1ccccc1)c1ccccc1 | 13% (inactive)
CCOc1ccc(NS(=O)(=O)c2ccc(NC(=S)NC(C)=O)cc2)cc1 | 4.1% (inactive)
O=C(Nc1cc(N2CCOCC2)ncn1)NC1(C(F)(F)F)Oc2ccc(Cl)cc2O1 (stereo unspecified) | 74.1% (active)
NNC(=O)COc1ccc(F)cc1 | 15.9% (inactive)
O=C(NC(=S)Nc1cccc2cnccc12)c1ccccc1 | 22.7% (inactive)
Oc1ccc(/C=N/NC(=S)Nc2cccnc2)cc1O | 43.5% (inactive)
CCN(CC)CCN(C(=O)c1cccc([N+](=O)[O-])c1)c1nc2ccc(OC)cc2s1 | 56.7% (active)
COc1ccc(N=C2SC(C(=O)N3CCN(c4ccccc4)CC3)CC(=O)N2C)cc1 (stereo unspecified) | 5% (inactive)
COC(=O)c1ccc(C(=O)OC)c(NC(=O)COC(=O)c2ccc(OC)c(OC)c2OC)c1 | 7.2% (inactive)
O=C(NCCc1ccccc1)C1CCN(S(=O)(=O)N2CCC3(CC2)OCCO3)CC1 | 17.1% (inactive)
COc1ccc(C2=NN(C(=O)CSc3nnc(C)n3C)C(c3ccco3)C2)cc1 (stereo unspecified) | -23.9% (inactive)
COc1ccc2sc(C)[n+](C)c2c1 | 84.3% (active)
CCOC(=O)c1c(NC(=S)Nc2cc([N+](=O)[O-])ccc2OC)sc2c1CCCCC2 | 28.1% (inactive)
CC(=O)Nc1ccc(/C(C)=N/NC(=O)c2ccccc2Cl)cc1 | 5.1% (inactive)
COc1ccc(Cl)cc1N/C(N)=N/c1nc(CSc2ccc(C)cc2)cc(=O)[nH]1 | 3.7% (inactive)
CCO/N=C(\C)c1c(O)c(CC)c(-c2ccccc2)n(-c2ccccc2)c1=O | 9.9% (inactive)
CCOC(=O)c1c(C2COc3ccccc3O2)csc1NC(=O)c1ccccc1 (stereo unspecified) | 15.6% (inactive)

SMILES | inhibition
Cc1nc2ccc(NC(=O)N(C(C)C)C(C)C)cc2s1 | 3% (inactive)
COc1ccc(C(=O)CNc2ccccc2CO)cc1 | -10.5% (inactive)
CNC[C@H](O)c1cccc(O)c1 | -1.6% (inactive)
Cc1csc(NC(=O)c2cc(C)oc2C)n1 | -8.4% (inactive)
CCCCCNC(=O)c1ccc2c(=O)[nH]c3c(C(=O)NCC4CCCO4)sc(=S)n3c2c1 (stereo unspecified) | 10.4% (inactive)
CCC1(C)SC(N)=NN1C(C)=O (stereo unspecified) | 7.1% (inactive)
Cc1cc(Cl)ccc1N=c1ssnc1Cl | 52.8% (active)
COc1ccc(S(=O)(=O)N2Cc3ccccc3CC2C(=O)O)cc1OC (stereo unspecified) | -6.9% (inactive)
O=C(COc1cccnc1[N+](=O)[O-])N1CCN(S(=O)(=O)c2ccccc2)CC1 | 12.8% (inactive)
Brc1ccccc1-c1nnc2sc(-c3ccc4c(c3)OCCO4)nn12 | 22.5% (inactive)
CCn1c(COc2cccc3ccccc23)nnc1SCC(=O)OC1CCCCC1 | 17.8% (inactive)
CCOc1ccc(NC(=S)Nc2cc(-c3ccccc3)[nH]n2)cc1 | 35.1% (inactive)
Cc1sc(/N=C/c2c(O)ccc3ccccc23)c(C#N)c1C | -6% (inactive)
COc1ccc(C(=O)C2CCCN(C(=O)c3ccccc3C(C)=O)C2)cc1F (stereo unspecified) | -0.2% (inactive)
NC(=S)N/N=C/c1ccccc1[N+](=O)[O-] | 24.6% (inactive)
Cc1nn(-c2nc3ccccc3n2Cc2ccccc2)c2c1C(=O)CC(C)(C)C2 | 24.7% (inactive)
CCN(CC)CCn1c(=N)n(CC(O)c2ccc(OC)c(OC)c2)c2ccccc21 (stereo unspecified) | -0.3% (inactive)
CC1CCCN(C(=S)SCC(=O)O)C1 (stereo unspecified) | 0.8% (inactive)
O=C(O)c1cc(-c2ccc(/C=C3/SC(=S)N(Cc4ccccc4)C3=O)o2)ccc1Cl | -29.3% (inactive)
Cc1cccc(Nc2ncnc3c2cnn3C)c1 | 10.3% (inactive)
CCOC(=O)c1c(N)sc(C(=O)Nc2ccccc2F)c1C | 11.6% (inactive)
Cc1cc(N=Cc2c(O)ccc3ccccc23)no1 | 43.9% (inactive)
CCOC(=O)c1c(-c2ccc(C)s2)csc1N | 62.1% (active)
CC(C)(C)c1nc(SCC(=O)N2CC(=O)Nc3ccccc32)c2ccccc2n1 | 3.4% (inactive)
